Bioassay records from PubChem BioAssay.
HT1080 IDH1KD tx = toxicity to HT-1080 IDH1 knockdown cells (counter line) | AID 686971 | 2% of 360,000 active | HT-1080 IDH1 knockdown viability, ATP luminescence, 48 h | Potency, µM (top dose mostly 46.1 µM), without a hit: at the highest dose activity, negative = toxicity, usual class: cytotoxic;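 further: 0% = DMSO wells and -100% = cell-free medium wells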
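Cytotoxicity counter-line: IDH1KD HT-1080, 48 h, CellTiter-Glo. Curves classed by r2, magnitude and activity.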
KB-3-1 cytotox = kills parental KB-3-1 adenocarcinoma cells | KB-3-1 viability, CellTiter-Glo ATP luminescence, 72 h | Potency, µM (highest dose often 46.1 µM), actives largely listed as cytotoxic | 1.4% of 400,000 active; further: on the % scale 0 is the no-effect control and ±100 the full control effect; nearly all actives have a fitted effect of over 60% in size
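KB-3-1 cells, DMEM (no phenol red) + 10% FBS; compound by pin transfer, 72 h, 37 °C. Readout: CellTiter-Glo luminescence after 10 min. Data normalized, curve-fitted.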
ATXN2 expr inh = ATXN2 expression inhibition; HEK-293 ATXN2-luciferase reporter, luminescence, 24 h; 0.72% of 360,000 active; Potency, µM (titrated, usually from 57 µM), without a hit: at the highest dose activity change, negative = inhibition, usual class: inhibitors; further: on the % scale 0 is the no-effect control and ±100 the full control effect; nearly all actives have a fitted effect of over 55% in size
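ATXN2-luciferase reporter cells (luciferase flanked by upstream and downstream ATXN2 gene portions) were treated 24 h at 37 °C with compounds at up to 57 uM. SteadyGlo luminescence gave expression; GF-AFC fluorescence gave viability.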
KB-V1 cytotox = kills drug-selected multidrug resistant KB-V1 cells; KB-V1 MDR cells viability, CellTiter-Glo, 72 h; Potency, µM (doses to about 46.1 µM), usual class: cytotoxic; 3.4% of 400,000 active; further: on the % scale 0 is the no-effect control and ±100 the full control effect; nearly all actives have a fitted effect of over 60% in size
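Readout: CellTiter-Glo luminescence, 10 min after addition. Cells: KB-V1 MDR subline, 72 h at 37 degrees C with compound. Analysis: corrected, normalized data fitted to concentration-effect curves.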
HT1080-NT tox = kills 2HG-producing HT-1080-NT fibrosarcoma cells; HT-1080-NT fibrosarcoma viability, CellTiter-Glo ATP luminescence, 48 h; 1.6% of 360,000 active; Potency, µM (titrated, usually from 46.1 µM), for the others: top-dose activity, negative = less viability, actives largely listed as cytotoxic;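 further: NT is the 2HG producing partner of a matched IDH1 knockdown line; 0% = DMSO-treated cells and -100% = media-only wells without cells; nearly all actives have a fitted effect of over 55% in size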
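Toxicity toward the 2HG-producing NT line was scored as %Activity, normalised to DMSO and no-cell wells, from CellTiter-Glo luminescence after 48 hours' treatment.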
S2 tox = cell viability loss in ATXN counter-screen. S2 cells (HEK-293 line with an ATXN2-luciferase reporter) viability, CellTiter-Fluor protease fluorescence, 24 h. Potency, µM (doses to about 56.7 µM), hits mostly cytotoxic. 0.49% of 400,000 active; further: nearly all actives have a fitted effect of over 40% in size
Starred values were filed as active, the others as inactive; i = inactive; u = inconclusive; x = no result given; ! = not active in a repeat. Shown are actives, neighbours in structure and some others; about 6.2% of the full set was active somewhere. The call rests on the fitted dose curve; in most records, active means well fitted curve in the direction sought with a large enough effect; inconclusive means small, poorly fitted or top-dose-only effect, or another doubt; inactive means no such curve, though single readings can be large; an effect the other way counts as inactive or inconclusive. Potency means the concentration at half of the fitted maximal effect.

SMILES	HT1080 IDH1KD tx	KB-3-1 cytotox	ATXN2 expr inh	KB-V1 cytotox	HT1080-NT tox	S2 tox
Cc1cc[n+](CC(=O)c2ccc(NC(=O)c3ccccc3)cc2)c2ccccc12	-21%	10µM*	-29%	i	u	u
Cc1cc(S(=O)(=O)Nc2ccc3oc4c(c3c2)CCCC4)ccc1Cl	x	i	u	i	x	u
Cc1nn(-c2ccccc2)c(C)c1/C=N/NC(=O)c1cccs1	-7%	u	157%	21µM*	-17%	i
COc1cc2nc(N3CCN(c4cc(C)ccc4C)CC3)nc(N)c2cc1OC	2.6µM*	u	u	u	2.6µM*	x
CCCc1nc2ccc(C)cn2c1Cc1ccccc1OC	18µM*	i	u	u	u	x
CCn1c(CN2CCCCC2)nc2cc(NC(=O)COc3ccc([N+](=O)[O-])cc3)ccc21	x	i	-14%	u	x	i
COc1ccc(-c2cnc3c(NC(C)=O)cc(-c4cc(F)ccc4OC)cn23)cc1OC	u	u	-2%	u	u	i
O=C(NCc1cccnc1)c1ccc([N+](=O)[O-])o1	u	i	x	23µM*	u	u
Cc1cccnc1C(NC(=O)C1CCN(Cc2ccc(Cl)cc2)CC1)c1ccccc1 (centres undefined)	u	i	-18%	i	u	i
O=C(NCCn1cc(SCc2ccccc2F)c2ccccc21)c1cccs1	x	u	u	i	x	u
COc1cccc(-c2nc(CS(=O)(=O)CC(=O)Nc3ccccc3Cl)c(C)o2)c1	-25%	15µM*	u	6.5µM*	-30%	i
COc1cc(C(=O)OCC(=O)NCc2ccc(F)cc2)ccc1OCC(C)C	-5%	23µM*	-18%	i	0%	i
Cc1cccc(Nc2nc(N)c([N+](=O)[O-])c(N3CC(C)CC(C)C3)n2)c1 (centres undefined)	21µM*	u	-16%	21µM*	16µM*	u
COc1cc(/C=C(/C(=O)c2cccs2)c2nc3ccccc3[nH]2)ccc1O	5µM*	u	u	16µM*	7.9µM*	u
Cc1ccc(/C=N/NC(=O)NN(C)c2ncc(C(F)(F)F)cc2Cl)cc1	u	i	-11%	i	-30%	i
COc1cccc(OC)c1C(=O)N1CC(C)OC(C)C1 (centres undefined)	-2%	i	-6%	i	2%	i
COc1ccc(-n2cnc3cc(NC(=O)c4ccco4)ccc32)cc1	-15%	u	17%	16µM*	13%	i
O=C(CBr)c1ccc(Oc2ccc(C(=O)C[n+]3ccccc3Cl)cc2)cc1	x	i	x	i	x	x
COc1cc(/C=N/NC(=O)c2ccncc2)ccc1Oc1ccc([N+](=O)[O-])cn1	5%	i	1%	i	12%	i
CCCN1CCN(CCCNC(=O)Cn2c(-c3cccs3)cc3cc(Cl)ccc32)CC1	x	i	u	i	x	u
COc1ccc(C)cc1Nc1cc(C)nc2nc(C)nn12	-24%	8.2µM*	5%	u	-22%	i
CCN(Cc1ccccc1)S(=O)(=O)c1ccc(F)c(C(=O)Nc2ccc(C(C)C)cc2)c1	x	i	10%	i	x	i
COc1ccc(-c2nc3ccc(NC(C)=O)cc3c(=O)n2Cc2ccccc2)cc1COc1ccc(NC(C)=O)cc1	0%	x	x	x	4%	x
Cc1sc2ncn(CC(=O)NCC(=O)N(C)C3CCCCC3)c(=O)c2c1C	-4%	i	-9%	23µM*	-2%	i
CCC1CN(C(=O)Nc2ccc(C)c(F)c2)c2ccccc2S1 (centres undefined)	x	i	10%	i	x	i
CC(C)(C)NC(=S)NNC(=O)c1cccc(Br)c1	-1%	u	x	16µM*	5%	i
COCCN1CCN(C(=O)c2cnn(-c3nccc(-c4ccccc4OC)n3)c2-c2ccco2)CC1	x	x	x	x	x	i
O=C(NCc1ccc(Cl)cc1)C(=O)Nc1cccc(Br)c1	x	u	3%	i	x	i
